Common to all, as to experiment: Primary qHTS to identify gynecologic anti-cancer compounds using libraries of approved drugs and bioactive compounds (AID 1345084); note: nearly all actives have a fitted effect of over 55% in size
Details in all cases: Gynecologic cancer cell panel viability, ATPlite luminescence, 48 h; series mostly up to 57.5 µM
A general note: In qHTS, concentration-response curves come from the screen itself.

One assay has as its system OV90. In short, it runs like this:
(§1)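 Five-point cytotoxicity, 48 h drug exposure at 37 C, 5% CO2, on cells seeded 16 h beforehand. ATP content read by ATPlite luminescence.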

The subject of the next assay is PA-1. In short, it runs like this:
as §1

The test system of a further assay is SKOV3. In short, it runs like this: as §1
Another assay has as its system Tov-21-G. The method, boiled down:
as §1

Results filed as inconclusive are left out. Unmarked numbers belong to inactive results. Calls of active or inactive are those of the source. Calls come from the whole dose curve; as a rule, active = well fitted cell-killing curve with a large enough effect; inconclusive = small, poorly fitted or top-dose-only effect, or effect the other way; inactive = flat fitted curve, though single readings scatter. Where a SMILES comes first, the peptide text is derived from it. [ ]: non-standard residue; d: D form. The star is where a group is joined. Hyp = O=C(O)[CH]1C[CH](O)CN1; Phe(ol) = N[CH](CO)Cc1ccccc1; Iva = CC[C](C)(N)C(=O)O; Cbz = O=C(OCc1ccccc1)*; Aib = CC(C)(N)C(=O)O; CH2Cl = ClC*
% is set by controls: 0 for no effect and ±100 for the full control effect; potency is the fitted concentration of half-maximal effect.

As to `COc1cc(CCO)ccc1O[C@@H]1O[C@H](CO)[C@@H](O)[C@H](O)[C@H]1O`, in the assay on OV90, the Potency entry is “inactive”.

With `Cn1c(=O)c2c(ncn2Cc2ccc(C(C)(C)C)cc2)n(C)c1=O`, the Potency with OV90 was 10 µM (active).

Turning to `O=C(c1ccc(OC(F)F)c(C#Cc2ccccn2)c1)N1Cc2cccnc2C1`, the Potency result in the assay on OV90 is “inactive”.

As for `COC(=O)N1CCC(n2ncc3c(N4CCOCC4)nc(-c4ccc(NC(=O)NC5CC5)cc4)nc32)CC1`, the Potency in the assay with OV90 was 0.501 µM (active); with PA-1, 1.41 µM (active).

With `C=C1C(=O)OC2/C=C(\COC(C)=O)CC/C=C(\C=O)CC(OC(=O)C(C)CC)C12` (configuration not stated), in the assay with OV90, the Potency result was “inactive”. The Potency in the assay on PA-1 was 11.2 µM (active).

Turning to `Cn1ncnc1[C@H]1c2n[nH]c(=O)c3cc(F)cc(c23)N[C@@H]1c1ccc(F)cc1`, the Potency entry with OV90, in the assay with SKOV3 and in the assay with Tov-21-G was “inactive” in each case. Also, the Potency in the assay on PA-1 was 1 µM (active).

Take `CC(OC1OCCN(Cc2n[nH]c(=O)[nH]2)C1c1ccc(F)cc1)c1cc(C(F)(F)F)cc(C(F)(F)F)c1` (configuration not stated): the Potency result in the assay on OV90, in the assay on PA-1, with SKOV3 and in the assay on Tov-21-G was “inactive” each time.

Turning to `C=C1C(=O)O[C@@H]2C(OC(=O)/C(C)=C\C)/C(C)=C\C(=O)/C=C(\C)C[C@H](O)[C@@H]12` (some centres not stated), the Potency entry in the assay on OV90 and with SKOV3 was “inactive” throughout. Moreover, the Potency in the assay on PA-1 and with Tov-21-G was 10 µM (active) each time.

As to `Oc1ccc(-c2cnc3ccc(NCc4ccco4)nn23)cc1`, in the assay with OV90, the Potency entry was “inactive”. Moreover, the Potency in the assay on PA-1 is 28.2 µM (active); in the assay with SKOV3, 14.1 µM (active).

In the case of `CC(=O)C1=CCC2C3CC=C4CC(O)CC(O)C4(C)C3C(O)CC12C` (configuration not stated), the Potency result in the assay on OV90 and in the assay on PA-1 was “inactive” in each case.

In the case of `CNC1CN(c2ccc3c(=O)c(C(=O)O)cn(-c4nccs4)c3n2)CC1OC` (configuration not stated), the activity change, negative = cytotoxicity with OV90 was -6.73% [at 11.6 µM]. For the same compound, in the assay with PA-1, the Potency is 1.41 µM (active).

For `Cc1[nH]c(/C=C2\C(=O)Nc3ccc(S(=O)(=O)N(C)c4cccc(Cl)c4)cc32)c(C)c1C(=O)N1CCN(C)CC1`, the Potency result in the assay with OV90, with PA-1, in the assay on SKOV3 and with Tov-21-G was “inactive” each time.

Regarding `COC(=O)C1=COC(O[C@@H]2O[C@H](CO[C@@H]3O[C@H](COC(=O)/C=C\c4ccc(O)cc4)[C@@H](O)[C@H](O)[C@H]3O)[C@@H](O)[C@H](O)[C@H]2O)C2C(CO)=CCC12` (some centres not stated), the Potency result with OV90 was “inactive”.

`Cc1cc(C(=O)Nc2cc(Oc3ccc4nc(NC(=O)C5CC5)cn4n3)ccc2C)n(C)n1`: the Potency result in the assay on OV90 and in the assay on PA-1 was “inactive” each time. For the same compound, the Potency in the assay on SKOV3 is 10 µM (active).

As for `NCCOc1cc(C(=O)Nc2cc(OCCN)c3ccccc3n2)nc(C(=O)Nc2cc(OCCN)c3ccccc3n2)c1`, the Potency entry in the assay on OV90 is “inactive”. Also, the Potency with PA-1 was 7.94 µM (active); in the assay with SKOV3, 8.91 µM (active).

Consider `C=CC(=O)Nc1ccc(CN2C(=O)N(c3cc(OC)cc(OC)c3)Cc3cnc(Nc4ccc(N5CCN(C)CC5)cc4)nc32)cc1`, for which the Potency entry in the assay on OV90 and in the assay with PA-1 was “inactive” each time. Besides, the Potency in the assay on SKOV3 is 15.8 µM (active).

In the case of `COc1cc(NC(=O)c2cccc(-n3cc(NC(=O)Nc4cccc(C)c4)cn3)c2)cc(OC)c1OC`, the Potency entry in the assay on OV90 and in the assay on PA-1 was “inactive” each time.

Turning to `C=C1[C@@H](OC(C)=O)CC[C@@]2(C)[C@@H](OC(C)=O)[C@H](OC(C)=O)C3=C(C)C[C@H](OC(=O)C(C)CC)[C@@H]([C@@H](OC(C)=O)[C@H]12)C3(C)C` (some centres not stated), in the assay with OV90, the Potency entry was “inactive”.

On to `O=C(O)CSc1cc(NS(=O)(=O)c2ccc(Br)cc2)c2ccccc2c1O`, for which the Potency entry in the assay with OV90 is “inactive”.

Consider `CC(C)C[C@H](NC(=O)CNC(=O)OCc1ccccc1)C(=O)N[C@@H](Cc1ccccc1)C(=O)CCl` (Cbz-Gly-Leu-Phe-CH2Cl), for which, in the assay with OV90, the Potency entry was “inactive”.

On to `CC(=O)OC1[C@H]2[C@@H](C[C@@H](C)[C@@H]3C=CC(=O)[C@@]13C)OC(=O)[C@@H]2C` (some centres not stated), for which the Potency result in the assay with OV90 was “inactive”. Further, the Potency in the assay on PA-1 was 35.5 µM (active).

In the case of `Cc1c(NC(=O)OCC2COCCN2)cn2ncnc(Nc3ccc4c(cnn4Cc4cccc(F)c4)c3)c12` (configuration not stated), the Potency result in the assay on OV90 was “inactive”.

Turning to `Cc1cc2ncc(C(=O)NCC(C)(C)NCC(=O)N3CCC[C@H]3C#N)cn2n1`, the Potency result in the assay on OV90 is “inactive”.

On to `CC(C)n1nc(C#Cc2ccccc2)c2c(N)ncnc21`, for which the Potency entry with OV90 and with PA-1 was “inactive” each time.

With `COC(=O)C1=CO[C@@H](O[C@@H]2O[C@H](CO)[C@@H](O)[C@H](O)[C@H]2O)[C@H]2[C@@H]1C=C[C@]21C=C([C@H](C)OC(=O)/C=C/c2ccc(O)cc2)C(=O)O1`, the Potency entry in the assay on OV90 was “inactive”. Further, the Potency with PA-1 was 12.6 µM (active); with SKOV3 it was 8.91 µM (active).

With `CCC(C)(NC(=O)C(CCC(N)=O)NC(=O)C1CC(O)CN1C(=O)C(C)(C)NC(=O)C(C)(C)NC(=O)C(CC(C)C)NC(=O)CNC(=O)C(NC(=O)C(C)(C)NC(=O)C(C)(C)NC(=O)C(C)(C)NC(=O)C(Cc1ccccc1)NC(C)=O)C(C)C)C(=O)N1CC(O)CC1C(=O)NC(C)(C)C(=O)NC(CO)Cc1ccccc1` (configuration not stated) (Ac-F[Aib][Aib][Aib]VGL[Aib][Aib][Hyp]Q[Iva][Hyp][Aib][Phe(ol)]; configuration not given here), in the assay with OV90, the activity change, negative = cytotoxicity was -17.1% [at 6.55 µM].

As to `NCC1CCN(c2nccc(-c3ccc4ccccc4c3)n2)CC1`, in the assay with OV90, the Potency entry is “inactive”. In addition, the values for the Potency in the assay on PA-1 and in the assay on SKOV3 were 14.1 µM (active) and 22.4 µM (active), respectively.

Regarding `C[C@@H](Nc1ncnc2[nH]c(-c3ccc(O)cc3)cc12)c1ccccc1`, the Potency entry in the assay with OV90 and in the assay with PA-1 was “inactive” in each case.

With `Cc1nnc(C[C@@H]2C=C(c3ccc(Cl)cc3)c3ccccc3-n3c(C)nnc32)o1`, the Potency in the assay with OV90 was 20 µM (active).

On to `COc1cc2c(NC3CCN(C(C)C)CC3)nc(N3CCC(F)(F)CC3)nc2cc1OCCCN1CCCC1`, for which the Potency with OV90 was 11.2 µM (active); in the assay on PA-1, 22.4 µM (active).

`O=C1C[C@]23C=CCN4CCC5c6cc7c(cc6N1[C@@]5(CC2)C43)OCO7` (some centres not stated): the Potency entry with OV90 and in the assay with PA-1 was “inactive” each time.

With `Cc1cc(NC(=O)c2cccc(NC(=O)/C=C/CN(C)C)c2)ccc1Nc1nccc(-c2cccnc2)n1`, the Potency entry in the assay with OV90 is “inactive”.

`COc1ccc2nc(-c3cc(OC)c(OC)c(OC)c3)cc(C(=O)NCC(=O)Nc3ccc(C(C)=O)cc3)c2c1`: the Potency result in the assay with OV90 is “inactive”.

Take `COc1ccc(CCc2nc3c(C)c(-c4c(C)noc4C)c(C)cc3n2CCN2CCOCC2)cc1`: the Potency entry in the assay on OV90 was “inactive”.

Consider `C=C(C)C1CC(O)C(C)C12CC(O)C1(C)OC1C2O` (configuration not stated), for which the Potency in the assay with OV90 is 7.08 µM (active); in the assay on PA-1, 8.91 µM (active); in the assay on SKOV3, 7.94 µM (active).

On to `CC(C)CC(=O)c1c(O)cc2c(c1O)C(CC(C)C)C1=C(O2)C(C)(C)C(=O)C(C)(C)C1=O` (configuration not stated), for which the Potency result in the assay with OV90 is “inactive”.

Take `O=C(NO)c1cnc(N2CCN(S(=O)(=O)c3ccc4ccccc4c3)CC2)nc1`: in the assay on OV90, the Potency was 3.98 µM (active).

Turning to `CC(C)NC(=O)COc1cccc(-c2nc(Nc3ccc4[nH]ncc4c3)c3ccccc3n2)c1`, the Potency result in the assay with OV90 is “inactive”.

In the case of `CCCC1(CCC)CCC2(CCN(CCCN(CC)CC)C2)CC1`, the Potency in the assay on OV90 is 7.08 µM (active); in the assay on PA-1, 5.01 µM (active); in the assay on SKOV3 it was 7.94 µM (active); in the assay with Tov-21-G, 6.31 µM (active).

Consider `COc1ccc(C2(CNC(=O)c3ccc(NC(=O)c4ccco4)cc3)CCOCC2)cc1`, for which the Potency entry in the assay on OV90, in the assay on PA-1, in the assay on SKOV3 and in the assay with Tov-21-G was “inactive” each time.

Values taken from PubChem BioAssay (NCATS).
